Screening results deposited in PubChem by National Center for Advancing Translational Sciences (NCATS).
This is a sample that favours compounds with a hit; in the whole collection about 7.5% have one here.
FLuc counter – counter-screen for miR-21 project: firefly luciferase inhibitors or activators; P08659; purified FLuc, Km substrates, luminescence inhibition; Potency, µM (highest dose often 57.5 µM), without a hit: at the highest dose activity change, negative = inhibition, actives largely listed as inhibitors; 6.9% of 360,000 active; AID 588342;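 further: plate controls were vehicle for no effect and reference inhibitor for full effect; nearly all actives have a fitted effect of over 55% in size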
Target sequence (P08659 whole entry, looked up): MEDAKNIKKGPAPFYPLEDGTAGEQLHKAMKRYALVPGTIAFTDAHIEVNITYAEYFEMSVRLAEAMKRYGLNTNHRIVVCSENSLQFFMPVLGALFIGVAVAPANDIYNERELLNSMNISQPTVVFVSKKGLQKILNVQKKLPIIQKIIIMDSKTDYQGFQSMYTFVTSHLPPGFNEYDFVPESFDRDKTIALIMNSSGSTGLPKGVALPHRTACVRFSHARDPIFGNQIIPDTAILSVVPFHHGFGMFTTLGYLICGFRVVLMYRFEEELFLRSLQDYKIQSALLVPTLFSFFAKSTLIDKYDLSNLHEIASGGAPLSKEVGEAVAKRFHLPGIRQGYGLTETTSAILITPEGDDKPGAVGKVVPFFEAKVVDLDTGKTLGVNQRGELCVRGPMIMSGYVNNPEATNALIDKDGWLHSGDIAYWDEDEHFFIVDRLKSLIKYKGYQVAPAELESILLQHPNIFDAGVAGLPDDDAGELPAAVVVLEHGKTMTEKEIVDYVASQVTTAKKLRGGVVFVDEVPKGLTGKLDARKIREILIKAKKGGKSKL
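Purified P. pyralis luciferase, 10 nM final, with Km-level 10 uM D-luciferin and 10 uM ATP in 50 mM Tris acetate pH 7.5, 10 mM Mg acetate, 0.01% Tween-20, 0.05% BSA; 6-point qHTS titration about 60 µM downward; luminescence read.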
ELG1 genotox – inducers of genotoxicity in HEK293T ELG1-luciferase cells | 1.3% of 330,000 active | Potency, µM (series often up to 46 µM), for the others: top-dose activity change, positive = activation, usual class: activators | HEK293T ELG1-luciferase reporter, luminescence, 16 h; further: % of control where 0% means no effect; nearly all actives have a fitted effect of over 60% in size
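Step 1: seed 2,000 HEK293T ELG1-luciferase cells per well. Step 2: add compound or DMSO, incubate 16 hr at 37 °C. Step 3: ONE-Glo, 30 min at room temperature, read luminescence.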
Rab9 prom act – activates the Rab9 promoter; Huh7 Rab9 promoter-luciferase reporter, luminescence, 24 h; Potency, µM (top dose mostly 9.22 µM), for inactives: at the top dose activation, negative = inhibition, hits mostly activators; 2.8% of 320,000 active; AID 485297; further: % of control where 0% means no effect; nearly all actives have a fitted effect of over 60% in size
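Rab9 promoter-driven luciferase in stably transfected Huh7 cells; 1500 cells/well rested 2 h, exposed to compound in DMSO for 24 h at 37 °C, 5% CO2. Luminescence read 10 min after adding luciferase reagent at ambient temperature.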
NPC1 promoter act – activates the NPC1 promoter; Huh7 NPC1 promoter luciferase reporter, 24 h; Potency, µM (doses to about 9.22 µM), without a hit: at the top dose activation, actives largely listed as activators; 2.4% of 320,000 active; further: % of control where 0% means no effect; nearly all actives have a fitted effect of over 60% in size
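Quantitative HTS used a cell-based reporter: Huh7 cells stably bearing the NPC1 promoter upstream of luciferase were treated with compounds for 24 h, and promoter activation was read as luminescence.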
KinaseGlo FLuc – blocks Kinase-Glo luciferase, a counter-screen artifact. Q27757. Kinase-Glo luciferase, ATP luminescence, 8 min. Potency, µM (series often up to 38.3 µM), for the others: top-dose activity change, negative = inhibition, most hits filed as inhibitors. 0.28% of 200,000 active. AID 1379; further: on the % scale 0 is the no-effect control and ±100 the full control effect; nearly all actives have a fitted effect of over 60% in size
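Inhibition of Kinase-Glo luciferase light generation was assessed at 10 uM ATP in pH 7.2 imidazole buffer, with luminescence measured after eight minutes at ambient temperature.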
SMN2 splice up – SMN2 splice variant enhancement; HEK293 SMN2-luciferase splicing reporter, luminescence, 30-36 h; Potency, µM (highest dose often 46.1 µM), for the others: top-dose activity change, positive = activation, hits mostly activators; 2.8% of 210,000 active; AID 1458; further: % of control where 0% means no effect; nearly all actives have a fitted effect of over 55% in size
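qHTS luciferase splicing reporter: luminescence rises when SMN2 exon 7 is included in transfected HEK293 cells. Compound exposure lasted 30-36 h at 37C, with 4.5 mM final sodium butyrate as control, followed by a ONE-Glo read.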
* hit, by the source's call. The call rests on the fitted dose curve; in most records, active means well fitted curve in the direction sought with a large enough effect; inconclusive means small, poorly fitted or top-dose-only effect, or another doubt; inactive means no such curve, though single readings can be large; an effect the other way counts as inactive or inconclusive. Potency means the concentration at half of the fitted maximal effect.

How did COc1cc(OC)c(N(C)C(=O)c2c(C)oc3ncn(CC(C)C)c(=O)c23)cc1Cl do in these assays?
FLuc counter: -3%

Results for Cc1cccc(NC(=O)c2ccc(-c3ccccc3)s2)c1 ?
FLuc counter: 2.4µM*; SMN2 splice up: inconclusive

Results for COc1ccc(NC(=O)CCSc2nc(-c3ccco3)cc(C(F)(F)F)n2)cc1 ?
FLuc counter: 0%; SMN2 splice up: -7%

What do the screens show for `Cc1nn2c(-c3ccc(Cl)cc3)ccnc2c1-c1ccccc1`?
FLuc counter: 8.5µM*; ELG1 genotox: 8%; Rab9 prom act: 22%; NPC1 promoter act: inconclusive; KinaseGlo FLuc: -1%; SMN2 splice up: -5%

What do the screens show for `C/C(=N/NC(=O)c1ccoc1C)c1ccc(N2CCOCC2)cc1`?
FLuc counter: inconclusive; ELG1 genotox: inconclusive; Rab9 prom act: 22%; NPC1 promoter act: 16%; KinaseGlo FLuc: -11%; SMN2 splice up: inconclusive

What do the screens show for `Cc1ccc(/C=N/NC(=O)c2c[nH]c3ccccc23)o1`?
FLuc counter: 24µM*; ELG1 genotox: 3%; Rab9 prom act: 27%; NPC1 promoter act: 22%; KinaseGlo FLuc: -4%; SMN2 splice up: -4%

Results for COc1cc2c(cc1OC)-c1cc(NC3CC3)nc(=O)n1CC2 ?
FLuc counter: 3%; ELG1 genotox: inconclusive; Rab9 prom act: 3%; NPC1 promoter act: -2%; KinaseGlo FLuc: 0%; SMN2 splice up: 14µM*

What do the screens show for `Cc1ccc(-n2c(C)cc(/C=N/NC(=O)CC3(C)OCCO3)c2C)c(C)c1`?
FLuc counter: inconclusive; ELG1 genotox: -1%; Rab9 prom act: 1%; NPC1 promoter act: 1%; KinaseGlo FLuc: -3%; SMN2 splice up: -48%

What do the screens show for `CC(C)(C)c1ccc(OCC(=O)N/N=C/c2ccc(N3CCOCC3)cc2)cc1`?
FLuc counter: 5.4µM*; ELG1 genotox: 0%; Rab9 prom act: -9%; NPC1 promoter act: 0%; KinaseGlo FLuc: 12%; SMN2 splice up: -2%

How did COc1ccc(/C=C/c2ccncc2)cc1 do in these assays?
FLuc counter: 12µM*; ELG1 genotox: inconclusive; Rab9 prom act: 2.8µM*; NPC1 promoter act: 3.5µM*; KinaseGlo FLuc: -7%; SMN2 splice up: inconclusive

What do the screens show for `COc1ccc(/C=N/Nc2nc(C)cc(-c3ccccc3)n2)cc1OC`?
FLuc counter: 13µM*; ELG1 genotox: -13%; Rab9 prom act: 1%; NPC1 promoter act: -2%

How did Cc1cccc(CNc2ncnc3ccc(-c4cccc(C#N)c4)cc23)c1 do in these assays?
KinaseGlo FLuc: -1%; SMN2 splice up: -33%

How did CC(C)Sc1nnc(NC(=O)c2ccco2)s1 do in these assays?
FLuc counter: 17µM*; ELG1 genotox: inconclusive; Rab9 prom act: inconclusive; NPC1 promoter act: inconclusive; KinaseGlo FLuc: -11%

How did COc1ccc(NC(=O)O/N=C/c2c(C)nn(C(C)(C)C)c2C)cc1 do in these assays?
FLuc counter: 0.38µM*; ELG1 genotox: 1.6µM*; Rab9 prom act: 0.32µM*; NPC1 promoter act: 0.35µM*

What do the screens show for `CN1CCN(c2ccc(NC(=O)c3cc4ccccc4o3)cc2)CC1`?
FLuc counter: 6µM*; ELG1 genotox: 10µM*; Rab9 prom act: 3.5µM*; NPC1 promoter act: 1.6µM*

How did CCc1ccc(CNc2ncnc3onc(-c4ccc(Cl)cc4)c23)cc1 do in these assays?
FLuc counter: -5%; SMN2 splice up: -6%

What do the screens show for `CC(=O)c1ccc(OC(=O)COc2ccccc2)cc1`?
FLuc counter: 21µM*; ELG1 genotox: 24%; Rab9 prom act: 0%; NPC1 promoter act: 1%

What do the screens show for `CC(=O)Nc1ccc(NC(=O)CSc2nnc(NC(=O)c3ccco3)s2)cc1`?
FLuc counter: 17µM*; ELG1 genotox: 6%; Rab9 prom act: 16%; NPC1 promoter act: 8%
